# Hits are enriched below; roughly 2.5% of the tested compounds scored in any of these assays.
# PKA-R2B act – PKA-R2B complex activation. P22694+P31323. PKA-R2B holoenzyme dissociation, Cy5-IP20 fluorescence polarization; R2B truncated from residue 108, S112A mutant; 0% DMSO only, 100% 113 µM cGMP. activation, % at 11.4 µM. 340,000 compounds, 0.079% hits. AID 504700;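 active = activation above a cutoff set at the mean over all compounds plus 3 SD, cut at about 18% in these data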;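 also: higher means more holoenzyme dissociation and a rise in polarization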
# Target sequence (P31323 whole entry, looked up, other chains not shown, the tested form may be a part): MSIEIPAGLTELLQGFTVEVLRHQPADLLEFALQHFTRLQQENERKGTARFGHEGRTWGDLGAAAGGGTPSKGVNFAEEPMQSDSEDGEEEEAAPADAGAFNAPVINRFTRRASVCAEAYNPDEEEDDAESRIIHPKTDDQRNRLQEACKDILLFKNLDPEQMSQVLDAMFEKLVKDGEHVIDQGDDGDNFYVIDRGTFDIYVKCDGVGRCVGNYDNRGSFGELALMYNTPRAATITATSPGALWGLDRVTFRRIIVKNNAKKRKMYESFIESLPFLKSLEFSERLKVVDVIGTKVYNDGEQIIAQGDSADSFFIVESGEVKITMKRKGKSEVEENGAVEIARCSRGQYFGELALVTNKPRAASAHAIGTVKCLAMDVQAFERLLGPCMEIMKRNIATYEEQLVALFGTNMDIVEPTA
# CHT PAM – allosterically activates the human high affinity choline transporter. Q9GZV3. CHT-expressing cells, membrane potential dye, choline EC20; stronger effect = higher value; LV-AA mutant CHT in HEK293 cells. B-score at 10 µM. 310,000 compounds, 0.49% hits. AID 488977;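 active = initial fluorescence not abnormally high and integrated response B-score, plate-corrected, over 3 SD above library mean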
# PKA-R1A activ – activators of PKA-R1A complex; 340,000 compounds, 0.083% hits; PKA-R1A dissociation, Cy5-IP20 fluorescence polarization; scaled: DMSO 0%, 113 µM cGMP 100%; activation, % at 11.4 µM; P00514+P68181; AID 504707;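 active = percent activation above the mean of all tested compounds plus 3 SD, cut at about 19% in these data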;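 also: higher means more PKAc released from R1A so a rise in polarization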
# CHT block – inhibits the human high affinity choline transporter. CHT-expressing cells, membrane potential dye, choline response; stronger effect = lower value. B-score at 10 µM. 310,000 compounds, 0.86% hits. AID 488975;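 active = B-score over 3 SD under the library average, and starting fluorescence ratio not unusually high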;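 also: choline stimulus applied at its EC90 after an EC20 pre-addition; B-score computed on integrated fluorescence ratio after choline addition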
# TMEM16A inh – mouse TMEM16A channel inhibition, primary screen | Q8BHY3 | HEK293 TMEM16A/YFP iodide influx fluorescence, ionomycin | normalized B-score (activity score, 25-100; higher = stronger inhibition) at 10 µM | 310,000 compounds, 1.2% hits;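 active = ratio plate-corrected score three or more library SD toward inhibition, starting fluorescence score within five deviations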;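 also: score derived from kinetic fluorescence span divided by baseline fluorescence per well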
# TMEM16A act – mouse TMEM16A channel activation, primary screen; HEK293 TMEM16A/YFP-H148Q/I152L, iodide quench fluorescence; stronger effect = lower value; B-score at 10 µM; 340,000 compounds, 0.3% hits; AID 623877;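 active = fluorescence-ratio B-score plate-corrected deviation score at least 3 library SD below zero, with starting fluorescence score within 5 deviations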;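 also: channel opened by trigger with iodide after compound preincubation; score built on the fluorescence ratio of max minus min over baseline; more negative score means more quench and so TMEM16A activation or potentiation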
# Starred values were filed as active, the others as inactive; i = inactive; · = no result shown; ! = not confirmed by another sample.
SMILES,PKA-R2B act,CHT PAM,PKA-R1A activ,CHT block,TMEM16A inh,TMEM16A act
Cc1nn(Cc2ccccc2)c(C)c1/C=N/NC(=O)c1ccccc1O,4,i,7,i,i,i
CCC(C(=O)Nc1cccc(C(F)(F)F)c1)c1ccccc1 (centres undefined),-12,i,-16,i,i,-6.6*
COc1ccc(C2=C(C)C(N3CCN(C(=O)c4ccco4)CC3)=NS2(=O)=O)cc1,11,i,-1,i,i,i
COc1ccc(-c2[nH]n(-c3ccc([N+](=O)[O-])cc3)c(=O)c2C=NCCN2CCNCC2)cc1,·,9.3*,·,i,i,·
N#CCCn1nc(-c2ccc(Br)cc2)cc1Nc1ccccc1NC(=O)C(F)(F)F,-2,i,-5,i,100*,i
Cc1ccc(C(C)C)c(OCC(=O)NNCC(=O)Nc2cccc(F)c2)c1,-4,·,-18,·,·,i
CC(=O)N1CCc2cc(S(=O)(=O)Nc3cccc(C(F)(F)F)c3)ccc21,-4,i,-4,i,25*,i
COc1cc(/C=N/n2cnnc2)ccc1OCC(=O)N1CCOCC1,4,9.6*,-4,i,i,i
COc1cc(C(=O)Nc2nc(-c3ccc(F)cc3)cs2)ccc1OCC(=O)N1CCOCC1,6,i,-1,i,25*,i
Cc1cccc(C)c1NC(=O)CN(C)C(=O)CC1Sc2ccccc2NC1=O (centres undefined),-10,i,0,i,i,i
O=C(NNC(=O)c1ccc(S(=O)(=O)N2CCCC2)cc1)c1ccc(Br)cc1,7,·,-7,·,·,i
Nc1nc(Sc2ccc([N+](=O)[O-])c3nonc23)c2[nH]cnc2n1,-13,·,9,·,·,-6*
CN1C(=O)/C(=C/c2cn(CC(=O)N3CCCCC3)c3ccccc23)NC1=S,1,i,1,i,i,-6.2*
CCCc1cc(-c2nc(N)ncc2-c2csc(C)n2)c(O)cc1OC,10,i,-8,i,i,i
Cc1ccc(C)c(/C=N/NC(=S)NCCc2ccccc2)c1,-3,i,8,i,100*,i
[O-][n+]1c2c(c3c4non(O)c4ccc31)CCCC2,3,i,2,i,100*,i
Cc1ccc(NC(=O)CN2C(=O)S/C(=C/c3ccc(-c4cc(C(=O)O)ccc4C)o3)C2=O)cc1C,-1,i,10,i,100*,i
c1ccc(Cc2nnc(-c3ccccc3)o2)cc1,-4,i,0,i,i,-6.8*
CCOc1ccc(-n2cc(C(=O)c3cc(Cl)ccc3O)cc(C#N)c2=O)cc1,4,i,-11,i,25*,i
COc1ccc(Cl)cc1NC(=S)NCCc1ccc(S(N)(=O)=O)cc1,-7,i,-7,i,i,-6.2*
Cn1nc(C(=O)NNC(=O)C2CSC3(C)CCC(=O)N23)c2ccccc2c1=O (centres undefined),-2,i,-7,i,i,i
O=c1ccn([C@@H]2O[C@H](CNS(=O)(=O)C3CC3)[C@@H](O)[C@H]2O)c(=O)[nH]1,-7,·,0,·,·,·
COc1cccc(-n2c(C)cc(/C=C3/C(=N)N4C(=NC3=O)SN=C4S(C)(=O)=O)c2C)c1,-5,i,-5,i,i,i
Cc1ccc(S(=O)(=O)CC(=O)Nc2nc(-c3ccccc3)cs2)cc1,-9,i,2,i,i,-5*
O=C(CSc1nnc(-c2ccc(C(F)(F)F)cn2)s1)c1ccccc1,-2,i,12,i,i,i
SMILES,PKA-R2B act,CHT PAM,PKA-R1A activ,CHT block,TMEM16A inh,TMEM16A act
C=CCOc1ccc(C2C(C(=O)c3ccco3)=C(O)C(=O)N2c2nnc(C)s2)cc1 (centres undefined),5,i,5,i,i,-8.9*
COc1ccccc1OCC(O)CN1CCN(C(=O)c2ccccc2)CC1 (centres undefined),3,i,5,i,i,i
CC1CN(S(=O)(=O)c2cc(C(=O)NC(C)c3cccnc3)ccc2Cl)CC(C)O1 (centres undefined),-2,·,-13,·,·,i
O=[N+]([O-])c1ccc(NC(=S)NCCc2ccc(F)cc2)cc1,0,i,-2,i,100*,-4.9*
CCCN1C=CC(=CC=C(C#N)C#N)C=C1,-4,i,-6,i,i,-6.5*
COc1ccc(C(C)(C)C)cc1NC(=O)CCCN1C(=O)NC(C)(C)C1=O,4,·,2,·,·,i
O=C(NCC1CCCO1)/C(=C/c1cn(-c2ccccc2)nc1-c1cccnc1)NC(=O)c1ccccc1 (centres undefined),-4,i,-2,i,i,i
COc1cccc(C#CC2=CC(=O)C[C@H](c3ccc(F)cc3)C2)c1,-10,·,3,·,·,·
CN(C)c1cccc(C(=O)NNC(=O)C23CC4CC(CC(C4)C2)C3)c1,-7,·,5,·,·,i
O=C(Nc1cccc(Cl)c1)Nc1ccccc1-n1ccnc1,10,i,-2,i,i,i
COc1ccc(CNC(=O)c2cc(C)nc3ccccc23)cc1OC,4,i,2,i,i,-5.6*
Cc1nc2c(O)cccc2cc1CO,-2,i,-3,i,i,i
O=C(N/N=C/c1cn(-c2ccccc2)nc1-c1cc2ccccc2o1)c1ccncc1,-16,i,-1,i,25*,i
O=C(COc1cccc2cccnc12)N/N=C1\SCC(=O)N1CCc1ccccc1,0,i,-15,i,i,i
CCCCn1nc(C(=O)N(C)C2CCCCC2)c2ccccc2c1=O,8,·,-5,·,·,-30*
CC(OC(=O)c1cccc(S(=O)(=O)N2CCCC2)c1)C(=O)NC1CCCCC1C (centres undefined),5,i,-3,i,i,i
O=C(O)/C=C\C(=O)Nc1ccc(F)c(F)c1F,5,i,9,i,i,i
COc1ccc(N(C)S(=O)(=O)c2cccc(C(=O)NCC3CCCCC3)c2)cc1,-10,·,4,·,·,-37*
Cc1cccc(C)c1OCC(=O)N/N=C/c1ccc2c(c1)OCO2,-2,i,-2,i,i,i
Fc1cccc(NC(=S)NCCc2ccccc2)c1,-3,i,4,i,i,i
